High-throughput results deposited in PubChem by several laboratories.
Sampled rows, rich in hits. Any-hit rate of the full collection: about 1.1%.
PfHsp40 yeast: rescue of yeast from PfHsp40 toxicity, primary screen, S. cerevisiae, ATP luminescence; S. cerevisiae expressing PfHsp40, growth rescue; growth rescue, % at 12.5 µM; hit rate 0.68% among 340,000; AID 504582, 2011; in the data active = growth rescue above about 28%, passing the limit was not always enough;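 also: yeast W303a lacking pdr1 and pdr3 grown in galactose medium; growth measured after three days at 30 °C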
Yp Topo-I inh: Yersinia pestis topoisomerase I inhibitors, primary screen, biochemical, cleavage product accumulation, plate reader, single point; DNA topoisomerase I (Yersinia pestis CO92); Y. pestis Topo-I cleavage product accumulation; activity, % at 10 µM; hit rate 0.064% among 360,000; AID 504884, 2011; in the data active = activity above about 50%, passing the limit was not always enough
MazEF act: activators of E. coli MazEF toxin-antitoxin RNase, primary screen, biochemical, fluorescence, uHTS. Endoribonuclease toxin MazF (Escherichia coli (strain K12)), P0AE70. FAM/BHQ RNA-DNA oligo cleavage fluorescence, 5 h. activation, % at 20 µM. hit rate 0.32% among 350,000; in the data active = activation above about 50%
Target sequence (P0AE70 whole entry, looked up): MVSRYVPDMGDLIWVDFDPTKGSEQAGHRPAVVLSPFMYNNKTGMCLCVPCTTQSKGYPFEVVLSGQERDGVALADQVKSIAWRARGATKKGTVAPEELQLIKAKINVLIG
BJeLR lethal: MLPCN primary cell-based screen for lethality selective to Ras in HRASV12 cells. BJeLR (HRASV12) viability, CellTiter-Glo ATP luminescence, 48 h. AID 1554, 2009. inhibition, % (no concentration beside the values). hit rate 0.17% among 300,000; in the data active = inhibition above about 50%
3CLpro inhibitor: SARS-CoV 3CLpro protease inhibitors, primary screen, biochemical, quenched FRET; Replicase polyprotein 1ab (Severe acute respiratory syndrome coronavirus), P0C6X7; inhibition, % at 6 µM; hit rate 0.14% among 290,000; AID 1706, 2009; recombinant SARS-CoV 3CLpro, quenched FRET peptide cleavage; in the data active = inhibition above about 12%
BioA inh: M. tuberculosis BioA enzyme inhibitors, primary screen, biochemical, plate reader, single point, HTS; inhibition, % at 9.99 µM; 7,8-diaminopelargonic acid synthase BioA (Mycobacterium tuberculosis); hit rate 0.096% among 360,000; purified M. tuberculosis BioA enzyme; in the data active = inhibition above about 40%
Numbers without * were called inactive.

What do the screens show for `O=C(COC(=O)c1ccc([N+](=O)[O-])o1)NCc1ccc2c(c1)OCO2`?
PfHsp40 yeast: 168*; Yp Topo-I inh: 5; MazEF act: 0; BioA inh: -1

Results for COc1ccccc1S(=O)(=O)N(C)C[C@@H]1OCc2ccccc2-c2c(n(C)c3ccccc23)C(=O)N([C@@H](C)CO)C[C@@H]1C ?
BioA inh: -1

Results for Cc1cccc2sc(NNC(=O)c3ccc(S(=O)(=O)N4CCc5ccccc5C4)cc3)nc12 ?
PfHsp40 yeast: 410*; Yp Topo-I inh: 26; MazEF act: 1; BJeLR lethal: 16; 3CLpro inhibitor: 9; BioA inh: -1

Results for CNC[C@H]1Oc2c(NC(=O)c3cc(C)nn3C)cccc2C(=O)N([C@H](C)CO)C[C@@H]1C ?
BioA inh: 7

What do the screens show for `O=S(=O)(CC(O)(c1ccccc1)c1ccccc1)CC(O)(c1ccccc1)c1ccccc1`?
PfHsp40 yeast: -1; Yp Topo-I inh: 29; MazEF act: 69*

Results for CCN(CCNc1ccc([N+](=O)[O-])c2cccnc12)S(=O)(=O)c1ccccc1 ?
PfHsp40 yeast: 1; Yp Topo-I inh: -1; MazEF act: 138*; BJeLR lethal: 5; 3CLpro inhibitor: 3; BioA inh: -1

What do the screens show for `CCOC(=O)[C@@H]1[C@H]2COc3cc(OC)ccc3[C@H]2N2C(=O)N(c3ccc(C(F)(F)F)cc3)C(=O)[C@]12C`?
PfHsp40 yeast: 193*; Yp Topo-I inh: -2; MazEF act: 4; BioA inh: -1

Results for CCOC(=O)/C(C#N)=C/c1cc2cc(C)c(C)cc2nc1Cl ?
PfHsp40 yeast: 0; Yp Topo-I inh: 6; MazEF act: 0; BJeLR lethal: -5; 3CLpro inhibitor: 1; BioA inh: -2

What do the screens show for `O=C(C[C@H]1C[C@H]2c3cc(NC(=O)C4CCC4)ccc3O[C@H]2[C@@H](CO)O1)NCc1ccc(-c2ccccc2)cc1`?
BioA inh: 0

How did O=C(CSc1ccc(-c2ccccn2)nn1)N1CCc2ccccc21 do in these assays?
PfHsp40 yeast: 224*; Yp Topo-I inh: -4; MazEF act: 9; BJeLR lethal: 2; 3CLpro inhibitor: 3

Results for CCN1/C(=C/c2ccc3cc(C)ccc3[n+]2CC)Sc2ccc3sccc3c21 ?
PfHsp40 yeast: 0; Yp Topo-I inh: 1; MazEF act: -42; BJeLR lethal: 92*

Results for CCNC(=O)C[C@H]1C=C[C@@H](NC(=O)C2CCC2)[C@@H](CO)O1 ?
BioA inh: -8

Results for Cc1cccc(NS(=O)(=O)c2ccc(NC(=O)CN(c3cc([N+](=O)[O-])ccc3C)S(C)(=O)=O)cc2)c1 ?
PfHsp40 yeast: 1; Yp Topo-I inh: -6; MazEF act: 5; BJeLR lethal: 69*; 3CLpro inhibitor: 5; BioA inh: 1

What do the screens show for `C[C@H](O)C#Cc1cnc2c(c1)C(=O)N([C@H](C)CO)C[C@H](C)[C@@H](CN(C)C(=O)Cc1ccccn1)O2`?
BioA inh: -1

What do the screens show for `CCOC(=O)C1=C(C)N=c2s/c(=C\c3ccc(OCC(=O)O)cc3)c(=O)n2C1c1ccccc1` (stereo not drawn)?
PfHsp40 yeast: 1; Yp Topo-I inh: 16; MazEF act: -5; BJeLR lethal: -13; 3CLpro inhibitor: 6; BioA inh: 1

What do the screens show for `CCN1C(=O)/C(=C/N(C)C)c2ccccc21`?
PfHsp40 yeast: 0; Yp Topo-I inh: 10; MazEF act: 12; BJeLR lethal: -5; 3CLpro inhibitor: -1; BioA inh: 0

What do the screens show for `CNC(C)c1cc(OC)ccc1OC` (stereo not drawn)?
PfHsp40 yeast: 45*; Yp Topo-I inh: 10; MazEF act: 10; BJeLR lethal: -6; 3CLpro inhibitor: 1; BioA inh: 0

How did Cc1cccc(NC(=O)COC(=O)c2ccc([N+](=O)[O-])o2)c1C do in these assays?
PfHsp40 yeast: 53*; Yp Topo-I inh: 6; MazEF act: 3; BJeLR lethal: 5; 3CLpro inhibitor: -2; BioA inh: -1

How did CC(C)=CCc1c2c(c3occ(-c4ccc(O)cc4)c(=O)c3c1O)C=CC(C)(C)O2 do in these assays?
PfHsp40 yeast: 39*; Yp Topo-I inh: -9; MazEF act: 1; BJeLR lethal: 1; 3CLpro inhibitor: 3; BioA inh: -3

What do the screens show for `CNC(=S)N/N=C/c1ccc(-c2ccc(Cl)c([N+](=O)[O-])c2)o1`?
PfHsp40 yeast: 0; Yp Topo-I inh: -3; MazEF act: 10; BJeLR lethal: 1; 3CLpro inhibitor: -4

How did O=C(Nc1ccccc1N1CCOCC1)c1cc2c(s1)CCCCC2 do in these assays?
PfHsp40 yeast: 73*; Yp Topo-I inh: 3; MazEF act: 0; BJeLR lethal: -7; 3CLpro inhibitor: 2

What do the screens show for `O=C1C(Cl)=C(Nc2ccccc2O)C(=O)N1CCc1ccccc1`?
PfHsp40 yeast: 142*; Yp Topo-I inh: -7; MazEF act: -8; BJeLR lethal: 6; 3CLpro inhibitor: -5; BioA inh: -1

Results for C/C=C/c1cnc2c(c1)C(=O)N([C@H](C)CO)C[C@@H](C)[C@@H](CN(C)C(=O)Nc1c(C)noc1C)O2 ?
BioA inh: -1

What do the screens show for `CCOC(=O)/C(C#N)=N\Nc1cc(Cl)ccc1OC`?
PfHsp40 yeast: 1; Yp Topo-I inh: -11; MazEF act: 326*; BJeLR lethal: 0; 3CLpro inhibitor: -3

What do the screens show for `OC(c1cccc(OCc2ccccc2)c1)c1nnc(-c2ccccc2)o1` (stereo not drawn)?
PfHsp40 yeast: 0; Yp Topo-I inh: 33; MazEF act: -13; BJeLR lethal: 0; 3CLpro inhibitor: -1; BioA inh: 0

What do the screens show for `C/C(CC(=O)Nc1cc(C)ccn1)=N\NC(=O)C(=O)Nc1cccc(C)c1`?
PfHsp40 yeast: -1; Yp Topo-I inh: -3; MazEF act: 195*; BJeLR lethal: -2; 3CLpro inhibitor: 4

What do the screens show for `O=C(O)CN1CCNCC1`?
BJeLR lethal: -4; 3CLpro inhibitor: -4

What do the screens show for `O=CC1=C(c2ccccc2)Oc2ccccc2O1`?
PfHsp40 yeast: 495*; Yp Topo-I inh: 3; MazEF act: -2; BJeLR lethal: 12; 3CLpro inhibitor: 3; BioA inh: -2

What do the screens show for `CN(C)C(=O)CCc1ccc2c3c([nH]c2c1)[C@]1(CCC2CCCC2)[C@@H](C(=O)N2CCOCC2)C[C@H](CC(=O)NC(C)(C)C)C(=O)N1CC3`?
PfHsp40 yeast: 0; Yp Topo-I inh: 24; MazEF act: 59*; BioA inh: -1
